RAM inhibit: inhibitors of the yeast RAM network, primary screen, dse1pr::URA3 reporter, 5-FOA selection; S. cerevisiae dse1pr::URA3 reporter, 5-FOA growth OD615, 2 d; analog-sensitive cbk1-as2 kinase mutant strain; 1.8% of 190,000 active; inhibition, % at 50 µM; AID 868, 2007;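 active = inhibition above a set limit, 3 SD over mean compound inhibition, cut at about 8.4% in these data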;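 also: 0% = DMSO-only wells with no growth and 100% = 10 µM 1-NA-PP1 full growth; inhibition rescues growth on 5-FOA so higher OD means more RAM inhibition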
L major viab: Leishmania major promastigote growth inhibition, primary screen; Leishmania major promastigotes, resazurin fluorescence viability; inhibition, % at 10 µM; 9% of 200,000 active; AID 1063, 2008; in the data active = inhibition above about 50%;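 also: promastigotes grown with compound for 44 hours at 28 °C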
WT yeast gro inh: growth inhibition of WT strain, primary screen, mitochondrial fusion inhibitor project, WT and mutant strains, chemical genetic; mitochondrial fusion phenotypic screen; inhibition, % at 10 µM; 2.1% of 190,000 active; in the data active = inhibition above about 58%; tested in S. cerevisiae
CHOP inhibitor: inhibitors of CHOP promoter induction, primary screen, cell-based, unfolded protein response, luciferase reporter | CHO-K1 CHOP-promoter luciferase, tunicamycin-induced, 15-18 h | inhibition, % at 10 µM | 3.8% of 220,000 active;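 active = compounds that reduced the stress-induced luciferase reporter signal by more than about 70% of percent inhibition, limit read from the data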;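 also: 0% = tunicamycin plus vehicle and 100% = wells without tunicamycin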
* marks the source's active call; other numbers are inactive results; · = no result given. Sampled rows, rich in hits. Any-hit rate of the full collection: about 13%.

SMILES	RAM inhibit	L major viab	WT yeast gro inh	CHOP inhibitor
COc1ccc2cc(CN(CCc3ccccc3)Cc3nnnn3Cc3ccco3)c(=O)[nH]c2c1	1.7	100.0*	-0.4	20.3
CCOC(=O)CCCCC(=O)c1[nH]c(=O)[nH]c1CSc1nc(C)cc(C)n1	0.1	-2.0	1.9	5.1
Nc1nc(SCC(=O)Nc2ccc(Cl)c(S(=O)(=O)N3CCOCC3)c2)n[nH]1	·	·	·	4.8
Cc1ccccc1-n1c(-c2ccoc2C)n[nH]c1=S	0.8	-3.2	-10.5	17.7
C/C(=N/NC(=O)c1ccc(C)nc1)c1ccc2c(c1)CCCC2	0.0	1.9	9.2	-0.9
Cc1ccc(-c2noc(CN(C(=O)CCCCCN3C(=O)c4ccccc4C3=O)C(C)C)n2)cc1	9.8*	7.8	-9.9	28.3
CCC(C(=O)Nc1ccccc1OC)n1c(C(=O)OC)cc2ccsc21 (stereo unspecified)	6.1	29.5	46.7	81.2*
O=[N+]([O-])c1ccc(CNC2CCCc3ccccc32)cc1 (stereo unspecified)	0.7	82.7*	9.0	30.8
COc1ccc(-c2n[nH]c(=S)n2-c2ccc3c(c2)OCCO3)cc1OC	1.6	88.0*	11.1	-26.7
CCCCN(C(=O)COc1ccc(C)cc1OC)c1c(N)n(CCC)c(=O)[nH]c1=O	·	·	·	-2.6
COc1ccc(-c2c[n+]3c(n2-c2ccc(C)cc2)CCCCC3)cc1	·	·	·	48.0
Cc1cccc(C)c1NC(=S)N(Cc1ccccc1)Cc1cccs1	9.5*	58.0*	72.6*	19.3
CCN(CC)S(=O)(=O)c1cccc(NC(=O)c2cc(=O)[nH]c3ccccc23)c1	5.7	-6.2	19.2	3.5
CC(C)c1cc(O)c(-c2ccccc2)c(=O)n1-c1ccc(Cl)cc1	·	·	·	8.8
Oc1ccc(N2CCN(c3ncnc4sc(-c5ccccc5)cc34)CC2)cc1	3.6	61.9*	43.2	36.1
C=CCn1c(C2CC2)n[nH]c1=S	2.1	-7.5	-6.1	11.8
O=C(COC(=O)CNC(=O)c1ccccc1)Nc1ccc2c(c1)OCO2	1.6	-2.3	9.6	25.8
O=C(COc1ccc2ccccc2c1CN1CCOCC1)N1CCc2ccccc21	1.1	59.7*	7.4	5.5
COC(=O)c1c(-c2cccs2)csc1NC(=O)CN1CCOCC1	2.4	9.8	8.0	73.9*
COC(=O)C1=CN(c2ccc(OC)cc2)C=C(C(=O)OC)C1c1ccc(C)c([N+](=O)[O-])c1	3.1	99.5*	6.0	-9.5
O=C(/C=C/c1ccc([N+](=O)[O-])cc1)c1cccnc1	-0.4	94.7*	-17.5	-27.6
COc1cccc(CNc2ccc(N3CCCCC3)cc2)c1OC	2.7	99.8*	4.7	3.0
OC(CNCCC(c1ccccc1)c1ccccc1)COc1ccccc1 (stereo unspecified)	-0.9	42.8	74.2*	74.3*
O=C(Nc1ccc2c(c1)OCO2)N1CCN(c2ccc(F)cc2)CC1	-0.1	-2.0	11.7	78.4*
COc1ccc(C2(O)CCN(CCCCOc3ccccc3)CC2)cc1	-0.8	95.3*	32.1	6.1
SMILES	RAM inhibit	L major viab	WT yeast gro inh	CHOP inhibitor
Cc1nc2ccccc2c(=O)n1/N=C/c1ccc2ccccc2c1O	·	·	·	10.2
COCCN1C(=O)c2cc(C(=O)Nc3cccc(F)c3)ccc2C1Nc1cccc(F)c1 (stereo unspecified)	6.8	-7.9	-8.8	89.5*
COc1ccc(CCN2C(=O)c3[nH]nc(-c4ccccc4O)c3C2c2ccccc2)cc1OC (stereo unspecified)	11.1*	59.9*	-2.6	58.2
O=C1CN(c2nc3nonc3nc2N2CCCCC2)CCN1	1.0	-7.7	-18.8	-3.5
CCOC(=O)c1sc(NC(=O)C(CC)Sc2nc3ccccc3[nH]2)nc1C (stereo unspecified)	·	53.8*	·	·
CCCCNc1nc2ccccc2[nH]1	0.5	24.9	·	29.0
Cc1cc(C)c(-n2nnnc2SC(C)C)c(C)c1	-1.5	-2.1	4.4	28.8
C=CCN(c1ccccc1Cl)S(=O)(=O)c1cc(C(=O)N2CCCC2)ccc1Cl	·	·	·	3.8
O=C(O)Cc1csc(-c2cccc(F)c2)n1	0.1	2.7	-10.8	3.1
COc1ccccc1-c1c(C(F)(F)F)oc2cc(OCC(=O)Nc3cc(C)ccc3C)ccc2c1=O	3.7	-4.7	10.2	33.0
Cc1ccc2nc(-c3ccc(SCC(=O)O)nc3)[nH]c2c1	0.3	1.0	-6.2	36.5

High-throughput results from PubChem BioAssay.
